Reference: PubChem BioAssay AID588343 (Broad Institute, 2011)
The campaign covered roughly 1,200 compounds. About 650 (54%) were called active. Not shown: some 5% with an inconclusive outcome.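 How the source made its calls: active means signal-lowering curve whose fitted half-maximal concentration is at or below ten times the top valid dose tested; inconclusive means flat curve with 30 to 70% inhibition, or poor fit; inactive means signal increase, flat within 30%, or potency beyond limit.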 So high a share suggests a set chosen from earlier hits. Not all results are given here. Entries with a potency or affinity are not part of this list.

assay: EBV LMP1 TES2 canonical NF-kB signalling blockers – cell-based, HEK293, luciferase, cherry-pick, dose response (AID 588343); conditions: HEK293 LMP1 TES2 NF-kB luciferase reporter, 16 h; series mostly up to 35 µM; activity change, negative = inhibition: at the top concentration;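 further: 0% = median of neutral control wells and -100% = MG132 positive control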

Compound	activity change, negative = inhibition
CC(=NNC(=S)N1CCCCCC1)c1cccc2cccnc12	53% (inactive)
Cc1ccc2oc(C(=O)Nc3ccc(S(=O)(=O)Nc4onc(C)c4C)cc3)c(C)c2c1	4.12% (inactive)
COc1ccc(OC)c(S(=O)(=O)NC(C)CCc2ccccc2)c1 (stereo unspecified)	-3.32% (inactive)
O=C(NCC1CCOCC1)c1ccc(OC2CCN(Cc3ccccn3)CC2)cc1	-4.71% (inactive)
COCCCNCC1C(Oc2ccc(Cl)cc2)C(=O)N1c1ccccc1C (stereo unspecified)	-5.79% (inactive)
Cc1sc2ncn(CC(=O)N3CCC(C(N)=O)CC3)c(=O)c2c1S(=O)(=O)N1CCOCC1	-2.58% (inactive)
Cc1ccc(CCNC(=O)CCc2nc3ccccc3[nH]2)cc1	17.2% (inactive)
CCN(Cc1ccncc1)C(=O)CCc1ccccc1	5.62% (inactive)
CN(C)S(=O)(=O)c1ccc(Cl)c(C(=O)NCCNC(=O)c2cc(S(=O)(=O)N(C)C)ccc2Cl)c1	10.7% (inactive)
COc1cc(N)c(Cl)cc1C(=O)NC1CCN(Cc2ccccc2)CC1	47.7% (inactive)
NC(=O)CC(NC(=O)c1ccccc1)c1ccc(NC2CCN(Cc3ccccc3)CC2)c([N+](=O)[O-])c1 (stereo unspecified)	-11.4% (inactive)
O=C(N/N=C(/CC(=O)c1cccs1)C(F)(F)F)c1ccc(O)cc1	2.98% (inactive)
CN1CCN(CCOc2ccc(Cc3ccccc3)cc2)CC1	2.14% (inactive)
Cn1c(=O)[nH]c(=O)c2c1nc(CN1CCOCC1)n2CCCc1ccccc1	16.2% (inactive)
CCn1c2ccccc2c2cc(NC(=O)c3ccccc3-c3ccccc3C(=O)O)ccc21	10.4% (inactive)
CS(=O)(=O)N(CC(=O)Nc1ccc(F)cc1F)C1CCCCC1	6.2% (inactive)
O=[N+]([O-])c1ccc(/C=N/Nc2cc(Cl)nc(-c3ccccc3)n2)cc1	42.9% (inactive)
COC(=O)C1=C(C)N(c2cc(C)cc(C)c2)/C(=C/c2ccc(O)cc2)C1=O	-5.12% (inactive)
COC(=O)c1ccc(/C=C(/NC(=O)c2ccccc2)C(=O)N2CCOCC2)cc1	10.5% (inactive)
CC[C@H]1OC(=O)[C@H](C)[C@@H](O[C@H]2C[C@@](C)(OC)[C@@H](O)[C@H](C)O2)[C@H](C)[C@@H](O[C@@H]2O[C@H](C)C[C@H](N(C)C)[C@H]2O)[C@](C)(O)C[C@@H](C)C(=NOCOCCOC)[C@H](C)[C@@H](O)[C@]1(C)O	0.266% (inactive)
Cc1nnc(NC(=O)CSc2nnc(Cc3cccn3C)n2CCc2ccccc2)s1	3.74% (inactive)
Cc1ccnc(SCCn2c(N3CCN(c4ccccc4)CC3)nc3c2c(=O)[nH]c(=O)n3C)n1	-12.6% (inactive)

Compound	activity change, negative = inhibition
CSc1nc(N)nc(SCC(=O)C23CC4CC(CC(C4)C2)C3)c1C#N	20.8% (inactive)
O=C(O)/C=C/c1ccc(Cn2ccnc2)cc1	-7.19% (inactive)
Oc1[nH]c2ccccc2c1N=Nc1c(F)c(F)c(Cl)c(F)c1F	23.3% (inactive)
CC(C(=O)N=Nc1c(O)[nH]c2ccccc12)n1cnc2ccccc2c1=O (stereo unspecified)	-8.31% (inactive)
O=C(CCc1ccccc1Cl)N1CCN(S(=O)(=O)c2ccccc2)CC1	-13.7% (inactive)
COc1ccc(-c2cnc(NCc3cc4c(cc3[N+](=O)[O-])OCO4)n2C)cc1	-18.9% (inactive)
CC(C)c1nnc(NC(=O)c2ccc(N3C(=O)CCC3=O)cc2)s1	9.82% (inactive)
COC(=O)C(NS(=O)(=O)c1ccc(N2CCCC2=O)cc1)c1ccccc1 (stereo unspecified)	-4.56% (inactive)
Cn1nc(-c2ccc(N3CCOCC3)c(NS(=O)(=O)c3ccccc3)c2)c2ccccc2c1=O	-2.5% (inactive)
COc1ccc(OC)c2c1sc(=NC(=O)c1ccco1)n2C	6.54% (inactive)
CCCCCC(=O)N1C[C@@H](O)[C@H](n2cc(C3CC3)nn2)C[C@@H]1c1ccc(C)cc1	6.25% (inactive)
CN1C(=O)C(CC(=O)NC2CCCCC2)SC1=Nc1ccccc1 (stereo unspecified)	2.02% (inactive)
COc1ccc(C(=O)CSc2nnc(Cc3ccccc3)o2)cc1	-7.07% (inactive)
CCCc1cc(=O)[nH]c(SCC(=O)NC2CCCCC2)n1	0.752% (inactive)
COc1ccc(S(=O)(=O)NC(CC(=O)NCc2ccco2)C(C)C)cc1 (stereo unspecified)	-10.8% (inactive)
CCOC(=O)N1CCC(n2c(=S)[nH]c3ccccc3c2=O)CC1	9.29% (inactive)
CCOCCCn1cnc2c3cc(F)ccc3n(C)c2c1=O	13.7% (inactive)
COc1cc(Cl)cc(C(c2c(C(=O)O)[nH]c3ccccc23)c2c(C(=O)O)[nH]c3ccccc23)c1O	-3.69% (inactive)
COc1ccc(CCNC(=O)CSc2ccsc2[N+](=O)[O-])cc1OC	1.89% (inactive)
COc1ccc(CCNC(=O)CSC(=O)c2ccccc2)cc1OC	12.9% (inactive)
O=C(c1noc2c1CCCC2)N1CCCCC1	10.1% (inactive)
COc1cc(/C=C(\C#N)c2ccccn2)ccc1OCc1ccccc1Cl	2.29% (inactive)

Compound	activity change, negative = inhibition
CCN(CC(=O)Nc1ccc(NC(C)=O)cc1)C(=O)c1cccnc1Sc1ccc(C)c(C)c1	-7.7% (inactive)
Cn1cc(S(=O)(=O)N2CCN(C(=O)c3ccco3)CC2)c(=O)n(C)c1=O	7.15% (inactive)
CCOC(=O)c1ccc(NC(=O)CSc2nc(N3CCOCC3)nc(N3CCOCC3)n2)cc1	82.1% (inactive)
O=C(c1ccco1)N1CCN(S(=O)(=O)/C=C/c2ccccc2)CC1	-6.52% (inactive)
COCCN1Cc2cccc(C(=O)N3CCN(c4cc(C)ccc4C)CC3)c2C1=O	-8.16% (inactive)
O=C(c1cccs1)N1CC=C(c2ccccc2)CC1	3.11% (inactive)
CCOC(=O)c1ccc(NC(=S)N2CCSC2c2ccc(OC)cc2)cc1 (stereo unspecified)	6.65% (inactive)
COC(=O)C1=C(C)NC(C)=C(C(=O)OCC(C)C)C1c1ccccc1[N+](=O)[O-] (stereo unspecified)	18.9% (inactive)
O=C(O)C1CC(=O)N(c2ccc(Br)cc2)C1 (stereo unspecified)	-4.39% (inactive)
CCCC(C)NC(C)C(=O)NC1CCCC1 (stereo unspecified)	-5.6% (inactive)
CCCCCCNC(=O)O[C@]12C[C@@H](C(=O)OC)[C@@H](C(=O)OC)C[C@@]1(O)CN(S(=O)(=O)c1ccc(C)cc1)C2	-2.65% (inactive)
Cc1nc(N)nc(SCc2ccc([N+](=O)[O-])cc2)c1N	-1.43% (inactive)
Brc1cccc(-c2cnco2)c1	10.1% (inactive)
CC(C)NCC(O)COc1cccc2ccccc12 (stereo unspecified)	-3.16% (inactive)
Cc1ccc(NC(=S)NCc2cccs2)cc1	-5.01% (inactive)
Cc1ccc(CCNC(=O)Cc2ccc(NC3=NC4CS(=O)(=O)CC4S3)cc2)cc1 (stereo unspecified)	-1.43% (inactive)
CCC(=O)OC1c2ccccc2C(=O)N1Cc1ccccc1 (stereo unspecified)	-7.48% (inactive)
CC1=CC(=NOC(=O)/C=C/c2ccccc2)C=C(C)C1=O	6.6% (inactive)
O=C1CC(c2ccccc2)Oc2ccccc21 (stereo unspecified)	3.68% (inactive)
COc1ccccc1C1(CC(=O)O)CCOC(C)(C)C1 (stereo unspecified)	-4.13% (inactive)
O=C(Cn1cc(CNC(=O)C2CCCCC2)nn1)Nc1cc(C(F)(F)F)ccc1Cl	-8.87% (inactive)
COC(=O)c1[nH]c2ccc(C)cc2c1NC(=O)NC1CCCCC1	23.4% (inactive)

Compound	activity change, negative = inhibition
O=C(NCCCN1CCCCC1)c1ccc2c(c1)NC(=O)c1ccccc1S2	37.7% (inactive)
Cn1cc(CC(=O)NCCCN2CCCC2)c2ccccc21	6.09% (inactive)
CCCNC(=O)N1CCN(S(=O)(=O)c2ccc(C)c(C)c2)CC1	-10.3% (inactive)
COc1ccc(S(=O)(=O)N2CCC(C(=O)NC3CC3)CC2)cc1OC	-3.85% (inactive)
O=C(O)c1ccc(-n2cncn2)c([N+](=O)[O-])c1	15% (inactive)
O=S(=O)(N/N=C/c1ccccc1F)c1ccccc1	-3.49% (inactive)
CCSc1nc2ccc(OC)cc2cc1C#N	10.6% (inactive)
O=[N+]([O-])c1cc(/C=N\O)ccc1Oc1ccc(F)cc1	9.78% (inactive)
CCOC(=O)c1sc2nc(C)nc(NCc3ccccc3)c2c1C	32.4% (inactive)
Cn1c(=O)c2ncn(CC(=O)O)c2n(C)c1=O	-11.1% (inactive)
COc1ccc(C(Nc2ccccn2)c2oc(CO)cc(=O)c2O)cc1 (stereo unspecified)	-2.04% (inactive)
Cc1ccc2c(c1)N(CC(=O)N1CCCC1)C(=O)c1cccnc1O2	2.23% (inactive)
COc1ccc(S(=O)(=O)N2CCN(CC(=O)Nc3ccc(C)c(F)c3)CC2)cc1	-3.25% (inactive)
O=C(NCc1ccccc1Cl)C1CCCN1S(=O)(=O)c1ccc(F)cc1 (stereo unspecified)	-9.02% (inactive)
Cc1ccc(C2=C/C(=C\c3cccnc3)C(=O)O2)cc1	-11.9% (inactive)
N=C1S/C(=C\c2ccccc2)C(=O)N1c1ccc(F)cc1	-6.59% (inactive)
CC1S/C(=C(\C#N)C(=O)NCc2ccco2)N(Cc2ccco2)C1=O (stereo unspecified)	-4.58% (inactive)
O=C1c2ccccc2C(Nc2cccnc2)N1Cc1ccccc1 (stereo unspecified)	-7.37% (inactive)
COc1ccc(NC(=O)C2CCCN(S(=O)(=O)c3cccc4nonc34)C2)c(OC)c1 (stereo unspecified)	-11.2% (inactive)
O=C(N1CCOCC1)N1CCN(S(=O)(=O)c2ccc(Cl)cc2)C1	-7.57% (inactive)
Cc1ccc(C)c(N2CCN(S(=O)(=O)c3ccc4c(c3)CCN4C(=O)CCC(=O)O)CC2)c1	-3.45% (inactive)
COc1ccc(/C=N/N=C/c2ccc(OC)c(OC)c2)cc1OC	9.12% (inactive)

Compound	activity change, negative = inhibition
COc1ccc(/C=C\C(=O)NCc2ccc3c(c2)cc(C)n3C)cc1OC	-4.59% (inactive)
Cc1cc(C)c(S(=O)(=O)Nc2nnc(CC(C)C)s2)c(C)c1	6.39% (inactive)
CC1(C)CC(NS(=O)(=O)c2ccc(F)cc2)CC(C)(C)N1	-4.19% (inactive)
O=C(Nc1ccncc1)OCc1ccccc1	-5.3% (inactive)
CN(C)CC(C)(C)CNS(=O)(=O)c1ccc(OC(F)(F)F)cc1	4.61% (inactive)
COc1ccc(NC(=O)COC(=O)/C=C/c2ccc(OC)c(S(=O)(=O)N3CCOCC3)c2)cc1	-2.68% (inactive)
COc1ccc(C(=O)N2CC(=O)Nc3ccccc32)cc1S(=O)(=O)N1CCCC1	15.1% (inactive)
O=C(O)[C@@H]1[C@H]2C[C@H]3c4[nH]c5ccccc5c4CCN3C[C@@H]2CC[C@@H]1O	-1.94% (inactive)
CCc1ccccc1N(CC(=O)NCc1ccco1)C(=O)c1snc(C(N)=O)c1N	0.513% (inactive)
CC(C)(C)C(=O)Nc1nnc(SCC(=O)Nc2ccc3c(c2)OCO3)s1	-4.9% (inactive)
COC(=O)c1ccc(CSc2nc3c(c(=O)n2-c2ccc(C)cc2)SCC3)o1	21.4% (inactive)
COc1ccc(-n2c(SCC(=O)Nc3ccc4c(c3)OCO4)nc3c(c2=O)SCC3)cc1	-8.49% (inactive)
O=C(Cn1ccc(C(F)(F)F)n1)Nc1cccc(S(=O)(=O)N2CCCCC2)c1	6.67% (inactive)
O=C(CN1CCN(S(=O)(=O)c2ccc(F)cc2)CC1)Nc1cccc(C(F)(F)F)c1	40.9% (inactive)
Cc1cccc(C)c1NC(=O)CN(C)C(=O)c1ccc(-c2cccc(C(F)(F)F)c2)o1	-0.08% (inactive)
Cc1ccc(-n2ccc(=O)c(C(=O)Nc3ccc(S(=O)(=O)N4CCOCC4)cc3)n2)cc1	-5.67% (inactive)
NC(=O)N/N=C/c1ccc(N2CCOCC2)s1	-23.2% (inactive)
O=C(NCCc1cn2ccccc2n1)C1CCCCC1	-4.95% (inactive)
